Here are results for 15 sequences from article PMC8384837, “Expanding the binding specificity for RNA recognition by a PUF domain”.

Holding throughout (experiment): yeast three-hybrid, YBZ-1, SC-Leu-His + 0.5 mM 3-AT, 4 days
Common to all, as to settings: tags: N-Gal4 AD-HA kept; label: inside an RPR1-promoter hybrid RNA with tandem MS2 sites; ssRNA

One test addresses PUM1 PUF domain R1-GFE (Homo sapiens, UniProt Q14671 828-1176, S863G;R864F;Q867E). The method in brief:
(§1)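 Pumilio-1 PUF domain libraries, randomized at the three base-contacting residues of each repeat, were co-expressed with matching RNA elements from a centromeric plasmid in strain YBZ-1, which carries a LexA–MS2 coat fusion and a HIS3 reporter. Transformants grew for four days on SC-Leu (input) or on SC-Leu-His + 0.5 mM 3-AT (selection), and the repeat regions were PCR-amplified and Illumina-sequenced. The interaction score is the log change in variant frequency from input to selection. That logarithm is base 2, with a pseudocount of 1 where a variant was absent.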

In a further test the target is PUM1 PUF domain R1-RKK (Homo sapiens, UniProt Q14671 828-1176, S863R;R864K;Q867K). Put shortly: as §1
A further test has as its target PUM1 PUF domain R1-KGT (Homo sapiens, UniProt Q14671 828-1176, S863K;R864G;Q867T). The method in brief:
as §1

The target of a further test is PUM1 PUF domain R4-SPG (Homo sapiens, UniProt Q14671 828-1176, N971S;H972P;Q975G). Put shortly: as §1
Sequence of PUM1 PUF domain R4-SPG (Q14671 828-1176 N971S/H972P/Q975G): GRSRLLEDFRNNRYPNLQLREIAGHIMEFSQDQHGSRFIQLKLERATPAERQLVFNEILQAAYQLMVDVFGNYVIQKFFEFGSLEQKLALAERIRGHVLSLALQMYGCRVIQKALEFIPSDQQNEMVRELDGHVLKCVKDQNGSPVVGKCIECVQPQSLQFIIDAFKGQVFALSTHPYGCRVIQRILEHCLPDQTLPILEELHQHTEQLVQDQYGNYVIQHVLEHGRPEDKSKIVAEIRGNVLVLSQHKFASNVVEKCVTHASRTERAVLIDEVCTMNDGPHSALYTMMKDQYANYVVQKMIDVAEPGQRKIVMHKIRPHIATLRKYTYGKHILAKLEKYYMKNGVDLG
Another test has as its target T1, PUM1 PUF domain R6-FRV (Homo sapiens, UniProt Q14671 828-1176, N1043F;Y1044R;Q1047V).
T1 sequence: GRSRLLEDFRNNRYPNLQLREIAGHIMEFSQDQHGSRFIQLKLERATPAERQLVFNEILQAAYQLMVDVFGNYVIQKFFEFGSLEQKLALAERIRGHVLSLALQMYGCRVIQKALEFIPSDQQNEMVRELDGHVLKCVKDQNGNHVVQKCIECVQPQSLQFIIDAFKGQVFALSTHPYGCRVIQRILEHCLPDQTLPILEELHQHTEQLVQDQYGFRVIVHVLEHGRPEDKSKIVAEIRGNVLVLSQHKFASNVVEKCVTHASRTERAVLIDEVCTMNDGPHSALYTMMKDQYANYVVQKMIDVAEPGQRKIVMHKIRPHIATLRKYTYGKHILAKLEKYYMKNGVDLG
Put shortly:
as §1

A further test has as its target PUM1 PUF domain R3-EWA (Homo sapiens, UniProt Q14671 828-1176, C935E;R936W;Q939A). The method in brief: as §1
Another test has as its target PUM1 PUF domain R5-GQC (Homo sapiens, UniProt Q14671 828-1176, C1007G;R1008Q;Q1011C). Put shortly:
as §1

The next test has as its target PUM1 PUF domain R4-RMI (Homo sapiens, UniProt Q14671 828-1176, N971R;H972M;Q975I). The method in brief:
as §1

The target of a further test is PUM1 PUF domain R5-DRN (Homo sapiens, UniProt Q14671 828-1176, C1007D;Q1011N). The method in brief:
as §1

In another test the target is PUM1 PUF domain R4-DFM (Homo sapiens, UniProt Q14671 828-1176, N971D;H972F;Q975M). The method in brief:
as §1

Another test has as its target PUM1 PUF domain R2-EWG (Homo sapiens, UniProt Q14671 828-1176, N899E;Y900W;Q903G). Put shortly:
as §1

Another test concerns the target PUM1 PUF domain R3-RTM (Homo sapiens, UniProt Q14671 828-1176, C935R;R936T;Q939M). Put shortly: as §1
For another test, the target named is PUM1 PUF domain R3-KFN (Homo sapiens, UniProt Q14671 828-1176, C935K;R936F;Q939N). The method in brief:
as §1

The target of a further test is PUM1 PUF domain R3-IFK (Homo sapiens, UniProt Q14671 828-1176, C935I;R936F;Q939K). The method in brief: as §1
In a further test the target is PUM1 PUF domain R5-VNR (Homo sapiens, UniProt Q14671 828-1176, C1007V;R1008N;Q1011R). Put shortly: as §1
The target in another test is PUM1 PUF domain R5-RLM (Homo sapiens, UniProt Q14671 828-1176, C1007R;R1008L;Q1011M). The method in brief:
as §1

The target in the next test is PUM1 PUF domain R5-PHS (Homo sapiens, UniProt Q14671 828-1176, C1007P;R1008H;Q1011S). The method in brief: as §1
The next test deals with T2, PUM1 PUF domain R6-TWD (Homo sapiens, UniProt Q14671 828-1176, N1043T;Y1044W;Q1047D).
T2 sequence: T1 sequence with F216T, R217W, V220D
Put shortly:
as §1

A further test addresses PUM1 PUF domain R8-KWF (Homo sapiens, UniProt Q14671 828-1176, N1122K;Y1123W;Q1126F). Put shortly:
as §1

For another test, the target named is PUM1 PUF domain R8-PYF (Homo sapiens, UniProt Q14671 828-1176, N1122P;Q1126F). Put shortly:
as §1

Substitutions are numbered along the chain they refer to.

Sequence of PUM1 PUF domain R3-EWA (Q14671 828-1176 C935E/R936W/Q939A): as the sequence (Q14671 828-1176 N971S/H972P/Q975G) above, with C108E, R109W, Q112A, S144N, P145H, G148Q counted along it

As for “GGCUAGAACUAGUGGAUCCCCCGGCGCCCGGCGGCUCGAGCCCGGGUAAGUGUAAAUUGUCUGCAUGCCGCCGGGCGCCAUGCCUGCAGGUCGACUCUAGAAAACAUG”, the binding signal with PUM1 PUF domain R1-GFE was 0.52 log2 enrichment (interaction score); with PUM1 PUF domain R1-RKK, 3.57 log2 enrichment (interaction score); in the test with PUM1 PUF domain R1-KGT, 3.61 log2 enrichment (interaction score).
As to “GGCUAGAACUAGUGGAUCCCCCGGCGCCCGGCGGCUCGAGCCCGGGUAAGUGUAAAUAGUCUGCAUGCCGCCGGGCGCCAUGCCUGCAGGUCGACUCUAGAAAACAUG”, the binding signal is 4.58 log2 enrichment (interaction score) with PUM1 PUF domain R4-SPG; 2.7 log2 enrichment (interaction score) with PUM1 PUF domain R6-FRV; 4.04 log2 enrichment (interaction score) with PUM1 PUF domain R3-EWA; 3.41 log2 enrichment (interaction score) in the test with PUM1 PUF domain R5-GQC; 3.31 log2 enrichment (interaction score) with PUM1 PUF domain R4-RMI; 3.15 log2 enrichment (interaction score) in the test with PUM1 PUF domain R5-DRN. Also, in the test with PUM1 PUF domain R4-DFM, the binding signal is 5.89 log2 enrichment (interaction score).
With “GGCUAGAACUAGUGGAUCCCCCGGCGCCCGGCGGCUCGAGCCCGGGUAAGUGUAAAAAGUCUGCAUGCCGCCGGGCGCCAUGCCUGCAGGUCGACUCUAGAAAACAUG”, in the test with PUM1 PUF domain R2-EWG, the binding signal was 8.11 log2 enrichment (interaction score).
“GGCUAGAACUAGUGGAUCCCCCGGCGCCCGGCGGCUCGAGCCCGGGUAAGUGUAAUUAGUCUGCAUGCCGCCGGGCGCCAUGCCUGCAGGUCGACUCUAGAAAACAUG”: the binding signal with PUM1 PUF domain R3-RTM was 2.52 log2 enrichment (interaction score); in the test with PUM1 PUF domain R3-EWA, 4.15 log2 enrichment (interaction score); in the test with PUM1 PUF domain R3-KFN, 3.99 log2 enrichment (interaction score); with PUM1 PUF domain R3-IFK it was 2.58 log2 enrichment (interaction score).
Take “GGCUAGAACUAGUGGAUCCCCCGGCGCCCGGCGGCUCGAGCCCGGGUAAGUGUACAUAGUCUGCAUGCCGCCGGGCGCCAUGCCUGCAGGUCGACUCUAGAAAACAUG”: the figures for the binding signal with PUM1 PUF domain R4-SPG and in the test with PUM1 PUF domain R4-DFM were 2.11 log2 enrichment (interaction score) and 5.35 log2 enrichment (interaction score), respectively.
In the case of “GGCUAGAACUAGUGGAUCCCCCGGCGCCCGGCGGCUCGAGCCCGGGUAAGUGUUAAUAGUCUGCAUGCCGCCGGGCGCCAUGCCUGCAGGUCGACUCUAGAAAACAUG”, the binding signal in the test with PUM1 PUF domain R5-VNR was 2.69 log2 enrichment (interaction score); with PUM1 PUF domain R5-RLM, 2.52 log2 enrichment (interaction score).
As for “GGCUAGAACUAGUGGAUCCCCCGGCGCCCGGCGGCUCGAGCCCGGGUAAGUGUAAGUAGUCUGCAUGCCGCCGGGCGCCAUGCCUGCAGGUCGACUCUAGAAAACAUG”, the binding signal with PUM1 PUF domain R3-EWA was 4.37 log2 enrichment (interaction score).
As for “GGCUAGAACUAGUGGAUCCCCCGGCGCCCGGCGGCUCGAGCCCGGGUAAGUGUCAAUAGUCUGCAUGCCGCCGGGCGCCAUGCCUGCAGGUCGACUCUAGAAAACAUG”, the binding signal with PUM1 PUF domain R5-DRN is 1.45 log2 enrichment (interaction score); with PUM1 PUF domain R5-RLM it was 1.79 log2 enrichment (interaction score).
As to “GGCUAGAACUAGUGGAUCCCCCGGCGCCCGGCGGCUCGAGCCCGGGUAAGUGUGAAUAGUCUGCAUGCCGCCGGGCGCCAUGCCUGCAGGUCGACUCUAGAAAACAUG”, the binding signal in the test with PUM1 PUF domain R5-PHS is 2.78 log2 enrichment (interaction score).
On to “GGCUAGAACUAGUGGAUCCCCCGGCGCCCGGCGGCUCGAGCCCGGGUAAGUGAAAAUAGUCUGCAUGCCGCCGGGCGCCAUGCCUGCAGGUCGACUCUAGAAAACAUG”, for which, in the test with PUM1 PUF domain R6-TWD, the binding signal was 3.18 log2 enrichment (interaction score).
As to “GGCUAGAACUAGUGGAUCCCCCGGCGCCCGGCGGCUCGAGCCCGGGUAAGUGUAUAUAGUCUGCAUGCCGCCGGGCGCCAUGCCUGCAGGUCGACUCUAGAAAACAUG”, in the test with PUM1 PUF domain R4-SPG, the binding signal is 3.58 log2 enrichment (interaction score).
On to “GGCUAGAACUAGUGGAUCCCCCGGCGCCCGGCGGCUCGAGCCCGGGUAAGUGUAAAUGGUCUGCAUGCCGCCGGGCGCCAUGCCUGCAGGUCGACUCUAGAAAACAUG”, for which, in the test with PUM1 PUF domain R1-GFE, the binding signal is 4.79 log2 enrichment (interaction score).
Consider “GGCUAGAACUAGUGGAUCCCCCGGCGCCCGGCGGCUCGAGCCCGGGUAAGUGUAAAGAGUCUGCAUGCCGCCGGGCGCCAUGCCUGCAGGUCGACUCUAGAAAACAUG”, for which, in the test with PUM1 PUF domain R2-EWG, the binding signal is 4.05 log2 enrichment (interaction score).
For the sequence “GGCUAGAACUAGUGGAUCCCCCGGCGCCCGGCGGCUCGAGCCCGGGUAAGCGUAAAUAGUCUGCAUGCCGCCGGGCGCCAUGCCUGCAGGUCGACUCUAGAAAACAUG”, the figures for the binding signal with PUM1 PUF domain R8-KWF and with PUM1 PUF domain R8-PYF were 4.32 log2 enrichment (interaction score) and 5.02 log2 enrichment (interaction score), respectively.
“GGCUAGAACUAGUGGAUCCCCCGGCGCCCGGCGGCUCGAGCCCGGGUAAGUGUAAAUCGUCUGCAUGCCGCCGGGCGCCAUGCCUGCAGGUCGACUCUAGAAAACAUG”: the binding signal in the test with PUM1 PUF domain R1-KGT was 4.83 log2 enrichment (interaction score).
